Compound activity from PubChem BioAssay.
AI-2 QS mod = Vibrio harveyi AI-2 quorum sensing modulation; Vibrio harveyi JMH597 AI-2 luminescence/OD600 ratio, 9 h; stronger effect = lower value; strain lacks LuxN and CqsS sensors; 0 = neutral-control median; activity change, % at 7.5 µM; 300,000 tested, 0.4% active; in the data active means activity change below about -75%, passing the limit was not always enough;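 further: luminescence divided by OD600 gain over 9 h not by final OD600 alone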
Rin1-Abl PPI inh = human Rin1-Abl interaction inhibition; 360,000 tested, 0.4% active; P00519+Q13671; TR-FRET Rin1/Abl binding, biochemical; inhibition, % at 7.35 µM; in the data active means inhibition above about 5%, passing the limit was not always enough
Target sequence (P00519 whole entry, looked up): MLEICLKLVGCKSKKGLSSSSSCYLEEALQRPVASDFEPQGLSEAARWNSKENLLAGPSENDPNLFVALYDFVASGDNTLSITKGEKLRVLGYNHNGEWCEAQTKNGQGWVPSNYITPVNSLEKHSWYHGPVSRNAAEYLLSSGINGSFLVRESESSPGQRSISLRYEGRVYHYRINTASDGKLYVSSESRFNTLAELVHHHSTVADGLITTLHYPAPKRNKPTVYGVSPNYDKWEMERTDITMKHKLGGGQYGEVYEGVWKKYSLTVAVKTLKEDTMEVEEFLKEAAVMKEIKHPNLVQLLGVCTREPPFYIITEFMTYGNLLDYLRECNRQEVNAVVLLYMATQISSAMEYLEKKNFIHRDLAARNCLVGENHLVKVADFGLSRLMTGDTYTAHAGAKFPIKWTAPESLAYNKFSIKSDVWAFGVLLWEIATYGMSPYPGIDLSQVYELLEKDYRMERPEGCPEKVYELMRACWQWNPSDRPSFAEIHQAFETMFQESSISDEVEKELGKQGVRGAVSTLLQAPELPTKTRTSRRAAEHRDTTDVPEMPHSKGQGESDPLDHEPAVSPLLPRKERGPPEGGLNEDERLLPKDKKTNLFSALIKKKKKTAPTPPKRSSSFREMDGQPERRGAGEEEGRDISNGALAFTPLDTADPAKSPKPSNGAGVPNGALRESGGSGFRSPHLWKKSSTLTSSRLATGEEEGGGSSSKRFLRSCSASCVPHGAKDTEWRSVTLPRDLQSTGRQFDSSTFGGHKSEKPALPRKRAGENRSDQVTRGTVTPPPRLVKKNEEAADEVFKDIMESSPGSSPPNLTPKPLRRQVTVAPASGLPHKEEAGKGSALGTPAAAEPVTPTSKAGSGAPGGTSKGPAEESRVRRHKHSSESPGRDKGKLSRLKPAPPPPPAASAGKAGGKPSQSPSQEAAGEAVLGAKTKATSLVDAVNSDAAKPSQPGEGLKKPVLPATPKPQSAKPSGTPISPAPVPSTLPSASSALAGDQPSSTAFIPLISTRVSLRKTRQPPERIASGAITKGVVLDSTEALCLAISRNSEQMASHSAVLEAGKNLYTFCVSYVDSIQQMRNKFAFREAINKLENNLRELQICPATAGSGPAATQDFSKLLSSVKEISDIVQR
Target sequence (Q13671 whole entry, looked up): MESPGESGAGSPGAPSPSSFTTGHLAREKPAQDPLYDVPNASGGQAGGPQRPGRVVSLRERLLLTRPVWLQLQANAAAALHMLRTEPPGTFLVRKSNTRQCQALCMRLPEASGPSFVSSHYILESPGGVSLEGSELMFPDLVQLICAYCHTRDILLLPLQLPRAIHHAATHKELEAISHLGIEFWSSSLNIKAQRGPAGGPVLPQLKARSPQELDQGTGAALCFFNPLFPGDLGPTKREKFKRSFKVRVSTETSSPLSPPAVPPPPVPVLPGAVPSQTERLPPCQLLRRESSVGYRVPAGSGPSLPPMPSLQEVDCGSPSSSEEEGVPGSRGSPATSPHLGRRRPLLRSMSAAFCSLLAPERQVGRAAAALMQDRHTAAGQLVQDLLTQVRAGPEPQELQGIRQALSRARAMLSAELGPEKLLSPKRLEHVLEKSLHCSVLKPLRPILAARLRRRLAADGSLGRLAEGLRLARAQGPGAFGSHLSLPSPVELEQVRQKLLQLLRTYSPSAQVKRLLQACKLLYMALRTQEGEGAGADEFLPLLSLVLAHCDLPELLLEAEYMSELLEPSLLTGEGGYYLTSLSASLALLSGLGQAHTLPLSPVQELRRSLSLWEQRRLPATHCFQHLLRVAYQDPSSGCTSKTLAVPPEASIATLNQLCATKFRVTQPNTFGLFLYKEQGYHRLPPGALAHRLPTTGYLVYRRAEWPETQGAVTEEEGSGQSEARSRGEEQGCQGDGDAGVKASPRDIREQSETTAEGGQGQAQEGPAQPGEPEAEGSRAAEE
ARNT-TACC3 inh = disrupts binding between human ARNT and TACC3; AlphaScreen His-ARNT PAS-B/GST-TACC3 binding, luminescence; TACC3 fragment carries E629A point mutation; inhibition, % at 9.99 µM; 390,000 tested, 0.66% active; AID 623870;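 active means mean inhibition of replicates at least 50% and at least half of replicates each reaching 50%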;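 further: 0% = complete ARNT plus TACC3 wells and 100% = ARNT alone without TACC3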
HGIII-sPLA2 inh = Blocks human group III sPLA2 activity | Q9NZ20 | QFRET BODIPY PC-A2 liposome hydrolysis, fluorescence | inhibition, % at 12.2 µM | 370,000 tested, 0.56% active;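 active means inhibition above mean plus 3 SD of compounds lying within the high and low control bounds, cut at about 19% in these data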;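 further: 0% = median of test compound wells and 100% = no enzyme DMSO wells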
AlphaScreen ctr = interferes with AlphaScreen signal, flagging false ARNT-TACC3 hits; AID 651705; AC50, µM (series often up to 68 µM), inactives show at the highest dose activity change, negative = signal decrease; His-ARNT PASB-GST AlphaScreen artifact counter-screen, luminescence; shares compounds with ARNT-TACC3 inh; 1,200 tested, 50% active;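 active means every separate test run was called active for a drop in luminescence, with AC50 within twice the top valid dose, actives reach about 71 µM in these data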
* = called active by the depositor; / = no result shown. This is a sample that favours compounds with a hit; in the whole collection about 1.5% have one here.

SMILES	AI-2 QS mod	Rin1-Abl PPI inh	ARNT-TACC3 inh	HGIII-sPLA2 inh	AlphaScreen ctr
OC[C@H]1[C@H](c2ccc(C#Cc3ccccc3)cc2)[C@H]2CN(Cc3cncnc3)CCCCN21	/	/	18.7	/	/
O=C(N/N=C/c1cc(Cl)cc(Cl)c1O)c1ccncc1	-84.8*	-1.1	54.1*	-19.4	33.7µM*
CC(C)CCNC(=O)CN1N=C(c2ccc(Cl)cc2)CCC1=O	18.7	4.4	-4.1	1.4	/
O=C(N/N=C/c1cc(Cl)ccc1O)c1cccnc1	-39.9	-3.4	57.7*	-8.5	60µM*
C/C(=N\NC(=O)c1ccncc1)C12CC3CC(CC(C3)C1)C2	14.5	1.9	50.9*	15.3	4.6%
O=C(CSc1ccc2nnc(-c3ccccn3)n2n1)Nc1ccccc1F	4.6	-1.1	52.9*	-0.9	-33.7%
CC(C)c1ccc(CNc2ccc([N+](=O)[O-])cn2)cc1	-55.4	-0.3	-2.8	-8.7	/
O=C(CSc1nc2ccccc2[nH]1)NC1CCCc2ccccc21 (stereo not drawn)	12.9	-1.5	-21.1	-11.6	/
Cc1ccc(/C=N/NC(=S)N2CCOCC2)cc1	14.1	4.0	45.4*	-3.8	-31.0%
CCC(=O)N1[C@@H]2c3cccc(=O)n3C[C@H]1[C@H](CO)[C@H]2C(=O)NC1CCCCC1	/	/	8.5	/	/
O=C(CSc1nnc(-c2ccccn2)o1)Nc1ccccc1F	22.3	3.0	58.7*	-6.0	-10.2%
C[C@H]1CN([C@@H](C)CO)C(=O)c2cc(NC(=O)Cc3cn(C)c4ccccc34)ccc2O[C@H]1CN(C)C(=O)Nc1cccc2ccccc12	/	/	-9.3	/	/
Cc1ccccc1-c1cnc2c(c1)C(=O)N([C@@H](C)CO)C[C@H](C)[C@H](CN(C)C(=O)c1ccccc1)O2	/	/	-1.1	/	/
COc1ccccc1NC(=O)N(C)C[C@H]1Oc2cc(Br)ccc2S(=O)(=O)N([C@@H](C)CO)C[C@@H]1C	/	/	5.8	/	/
CC(C)c1nn(-c2cc(C(F)(F)F)ccn2)c(=O)o1	16.5	-1.5	-14.6	1.1	/
CC(=O)c1ccc(NC(=O)C2CC(c3ccc(F)cc3)=NO2)cc1 (stereo not drawn)	7.0	-0.6	0.7	3.5	/
CCCC(=O)Nc1ccc2c(c1)C(=O)N(C)C[C@@H](OC)[C@@H](C)CN(C(=O)CN(C)C)[C@@H](C)CO2	/	/	-4.1	/	/
COc1ccc(CC(=O)O/N=C(\N)c2ccccn2)cc1OC	12.9	5.1	5.3	-2.0	/
O=C(CSc1ccc2nnc(-c3ccccn3)n2n1)NCC1CCCO1 (stereo not drawn)	9.3	-1.3	56.2*	2.8	-15.9%
COc1cc2c(cc1OC)C(Cc1ccccc1[N+](=O)[O-])=NCC2	/	1.8	39.3*	-4.3	-10.2%
COc1ccc(C)cc1NC(=O)CSc1ccc(-c2ccccn2)nn1	9.1	0.2	54.0*	8.2	18.5µM*
COc1cc(NC(=O)CSc2ccc(-c3ccccn3)nn2)cc(OC)c1	2.6	-1.7	58.5*	-18.6	11.3µM*
C[C@@H]1CN([C@@H](C)CO)C(=O)c2cc(NC(=O)CCC(F)(F)F)ccc2O[C@@H](C)CCCCO[C@@H]1CN(C)C(=O)Nc1ccc(C(F)(F)F)cc1	/	/	-3.4	/	/
Cc1[nH][nH]c(=O)c1C(c1ccc(-c2ccc(C(=O)O)cc2)o1)c1c(C)[nH][nH]c1=O	/	6.8	72.2*	0.5	-11.3%
C/C=C/c1cnc2c(c1)C(=O)N([C@H](C)CO)C[C@@H](C)[C@H](CN(C)C(=O)c1ccc3c(c1)OCO3)O2	/	/	-1.8	/	/
SMILES	AI-2 QS mod	Rin1-Abl PPI inh	ARNT-TACC3 inh	HGIII-sPLA2 inh	AlphaScreen ctr
CCN1/C(=C2\OC(=S)N(C)C2=O)C=Cc2ccccc21	20.3	-3.6	-8.7	6.7	/
Cc1[nH][nH]c(=O)c1C(c1ccc(-c2ccc(F)cc2)o1)c1c(C)[nH][nH]c1=O	21.4	3.1	48.3*	-19.1	-19.3%
COCCNC(=O)C[C@@H]1CC[C@H]2[C@@H](COc3ccc(NC(=O)C4CCOCC4)cc3C(=O)N2C)O1	/	/	-2.3	/	/
C[C@@H]1CN([C@@H](C)CO)C(=O)Cc2cc(NC(=O)Nc3cccc4ccccc34)ccc2O[C@@H]1CN(C)Cc1ccncc1	/	/	-0.3	/	/
O=C1c2cccnc2C(=O)N1Cc1ccc(S(=O)(=O)NCc2ccco2)s1	13.3	-1.5	56.8*	-0.1	-8.0%
COc1cccc(C2/C(=C(\O)c3ccc4c(c3)OCCO4)C(=O)C(=O)N2CC2CCCO2)c1 (stereo not drawn)	13.1	-1.0	-6.1	3.4	/
CO[C@H]1CN(C)C(=O)c2ccc(NS(=O)(=O)CC(F)(F)F)cc2OC[C@@H](C)N(CC2CCCCC2)C[C@H]1C	/	/	-0.8	/	/
Nc1ccc2c(c1)C(=O)c1ccc(N)cc1-2	/	-17.1	8.4	3.6	/
CCOC(=O)N1CCN(C(=O)CSc2ccc3nnc(-c4ccccn4)n3n2)CC1	5.3	-1.0	42.0*	-0.2	2.4%
COc1ccc2oc(C(=O)NC(C)c3ccccn3)c(C)c2c1 (stereo not drawn)	/	1.0	2.3	-1.2	/
O=C(O)CSc1cc(NS(=O)(=O)c2cccc([N+](=O)[O-])c2)c2ccccc2c1O	55.2	0.5	61.4*	11.4	-10.6%
CC(=O)c1cccc(NC(=O)CSc2ccc(-c3ccccn3)nn2)c1	4.9	-8.3	54.9*	4.3	15.2µM*
Cc1ccc(NC(=O)CSc2ccc(-c3ccccn3)nn2)cc1F	13.4	-3.2	50.3*	5.4	-20.2%
O=C(CN1CCCCCC1)Nc1ccccc1[N+](=O)[O-]	/	-0.5	50.8*	-5.8	-10.6%
C[C@@H]1CN([C@@H](C)CO)C(=O)c2cc(NS(=O)(=O)c3cn(C)cn3)ccc2O[C@@H]1CN(C)S(C)(=O)=O	/	/	3.8	/	/
CN(C)CCN(C(=O)c1ccc2c(c1)CCCC2)c1nc2cc3c(cc2s1)OCCO3	15.9	-0.3	52.2*	4.1	23.7µM*
COc1ccccc1S(=O)(=O)N[C@H]1C=C[C@H](CC(=O)N2CCN(C)CC2)O[C@H]1CO	/	/	-2.8	/	/
NC(=O)CC(NC(=O)c1ccccc1)c1ccc(NCc2ccccn2)c([N+](=O)[O-])c1 (stereo not drawn)	38.5	-1.9	65.2*	-0.3	-13.1%
C[C@H](CO)N1C[C@H](C)[C@H](CN(C)C(=O)Nc2ccc(C(F)(F)F)cc2)OCCCC[C@H](C)Oc2ccc(NC(=O)CCC(F)(F)F)cc2C1=O	/	/	-9.5	/	/
CCC(=O)Nc1ccc(C(=O)OCc2ccc(Cl)c(Cl)c2)cc1	30.4	-2.5	-10.7	-1.3	/
O=C(N/N=C/c1c(Cl)nc2ccccn2c1=O)c1cccnc1	11.4	-1.1	56.7*	12.4	-10.3%
O=C(O)COc1ccccc1/C=N/NC(=O)c1cc(-c2ccc(Cl)cc2)nc2ccccc12	56.7	-1.9	41.5*	-23.0	56µM*
CC(=O)Nc1cccc(NC(=O)CSc2ccc(-c3ccccn3)nn2)c1	20.4	-10.2	58.0*	-0.6	13.9µM*
CC(C)NC(=O)Nc1cccc2c1O[C@@H](CN(C)C(=O)NC1CCCCC1)[C@@H](C)CN([C@H](C)CO)C2=O	/	/	23.9	/	/
COc1ccc(C(=O)OCC(=O)c2c[nH]c3ccccc23)cc1OC	/	-1.9	-1.9	-16.8	/
